Source: PubChem BioAssay (EPA / NIEHS)
Records with an inconclusive call do not appear. Active and inactive are the calls of the source. The calls were made as follows: active = hit-call score of the fitted dose curve at least 0.9, where 1 is the maximum; inconclusive = response in the unintended direction; inactive = score below 0.9.

Read-out: Broad substrate specificity ATP-binding cassette transporter ABCG2 (Homo sapiens) (UniProt Q9UNQ0)
Assay: CLD_ABCG2_6hr: CellzDirect (CLD) Gene Expression Assay for ABC Transporter (ABCG2) at 6 hours (AID 2283660)
Description: CLD_6hr is a cell-based, multiplexed-readout assay that uses hepatocyte, a human liver primary cell, with measurements taken at 6 hours after chemical dosing in a 96-well plate.CLD_ABCG2_6hr is one of 16 assay component(s) measured or calculated from the CLD_6hr assay. It is designed to make measurements of mRNA induction, a form of inducible reporter, as detected with chemiluminescence signals by Quantitative Nuclease Protection Assay (qNPA) technology.Data from the assay component CLD_ABCG2_6hr was analyzed at the endpoint, CLD_ABCG2_6hr, in the positive analysis fitting direction relative to DMSO as the negative control and baseline of activity. Using a type of inducible reporter, gain-of-signal activity can be used to understand changes in the reporter gene as they relate to the gene ABCG2. Furthermore, this assay endpoint can be referred to as a primary readout. To generalize the intended target to other relatable targets, this assay endpoint is annotated to the transporter intended target family, where subfamily is ABC transporter.
Human hepatocyte cultures were treated daily for two consecutive days with fresh dosing solutions containing appropriate concentrations of the 320 ToxCast chemicals (chemical identities were blinded to CellzDirect and other ToxCast collaborators), vehicle control (0.2% DMSO), and positive control inducers as summarized in Table 1. Due to the large number of treatment groups and chemicals examined, the ToxCast chemicals were divided into two groups (spanning two independent cultures of hepatocytes from separate donor preparations (Hu778: ToxCast plates 1 and 2; Hu776: ToxCast plates 3 and 4). Each preparation of human hepatocyte cultures was treated with respective vehicle control, medium only control, set of six positive controls/reference chemicals for the five hepatic receptor pathways, and a subset of eight of the ToxCast chemicals (indoxacarb, pyrithiobac-sodium, norflurazon, cyhalofop-butyl, methomyl, thiram, acetochlor, and propiconazole). These replicate data, coupled with internal replicates designed within the blinded ToxCast chemical library, provided additional data to evaluate interindividual differences between hepatocyte preparations and their potential impact on chemical profiles.Cell morphology and integrity were evaluated using phase-contrast microscopy as an indicator of hepatocyte cell health (Tyson & Green, 1987). Cultures for each treatment group (i.e., media, vehicle [0.2% DMSO], positive control inducers [multiple concentrations], and the ToxCast chemicals [multiple concentrations]) were observed and cell morphology was assessed relative to vehicle control cultures at each harvest time point (0, 6, 24, or 48 h). […] Images were evaluated at the conclusion of the study to assess changes in cell integrity and account for the effects of chemical exposure on uncharacteristic changes in concentration-dependent gene expression profiles. The results from these determinations of apparent cytotoxicity were annotated (yes/no) alongside the corresponding qNPA data for reference.At the conclusion of each treatment period, hepatocyte cultures (96-well) were washed with 1 volume of HBSS, lysed by addition of 25 ul ArrayPlate lysis buffer (HTG, Tucson, AZ), and 70 ul/well of Denaturation Oil, denatured by incubation at 95C for 10 min, and frozen at approximately -70C until analysis by nuclease protection assay (qNPA) (Roberts et al., 2007). For qNPA analysis, cell lysates were thawed at 50C for approximately 30 min, qNPA probes were added, and samples were incubated at 95C for 10 min to begin the detection process by denaturing the target RNA, dissociating the duplexes and secondary structure hybridization. At the conclusion of the hybridization period, S1 nuclease reagent was added to each sample to digest all nonprotected nucleotides at 50C for 60-90 min. […]

Chain of Broad substrate specificity ATP-binding cassette transporter ABCG2 (Homo sapiens) (Q9UNQ0 whole entry, looked up): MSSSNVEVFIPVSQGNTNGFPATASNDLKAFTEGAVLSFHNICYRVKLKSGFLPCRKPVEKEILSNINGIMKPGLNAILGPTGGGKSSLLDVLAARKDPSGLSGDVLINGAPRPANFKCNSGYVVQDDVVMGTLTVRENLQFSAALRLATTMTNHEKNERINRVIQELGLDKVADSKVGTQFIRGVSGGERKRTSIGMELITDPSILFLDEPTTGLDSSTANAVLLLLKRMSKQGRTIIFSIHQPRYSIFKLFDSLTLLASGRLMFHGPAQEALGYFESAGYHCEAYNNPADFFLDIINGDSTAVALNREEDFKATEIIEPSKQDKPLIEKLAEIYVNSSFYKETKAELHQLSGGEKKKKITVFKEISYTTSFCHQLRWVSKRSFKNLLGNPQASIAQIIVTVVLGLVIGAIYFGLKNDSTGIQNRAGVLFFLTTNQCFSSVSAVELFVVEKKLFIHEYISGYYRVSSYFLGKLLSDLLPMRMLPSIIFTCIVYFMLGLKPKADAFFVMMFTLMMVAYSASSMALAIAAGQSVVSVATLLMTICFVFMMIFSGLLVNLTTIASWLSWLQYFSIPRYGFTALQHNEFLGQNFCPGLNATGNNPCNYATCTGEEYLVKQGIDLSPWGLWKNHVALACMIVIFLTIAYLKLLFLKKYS

SMILES	outcome	AC50
CCOP(=O)(SC(C)CC)N1CCSC1=O (stereo not given)	inactive	–
CCCCSP(=O)(SCCCC)SCCCC	inactive	–
CCOP(=S)(OCC)Oc1ccc2c(C)c(Cl)c(=O)oc2c1	inactive	–
CCCSP(=O)(OCC)Oc1ccc(Br)cc1Cl (stereo not given)	inactive	–
CNc1cnn(-c2cccc(C(F)(F)F)c2)c(=O)c1Cl	inactive	–
C[N+]1(C)CCCCC1	inactive	–
CC(COc1ccc(Oc2ccccc2)cc1)Oc1ccccn1 (stereo not given)	inactive	–
CC(Oc1cccc(Cl)c1)C(=O)O (stereo not given)	inactive	–
COc1ccc(C(=CC(=O)N2CCOCC2)c2ccc(Cl)cc2)cc1OC	inactive	–
COc1cccc(C(=O)NN(C(=O)c2cc(C)cc(C)c2)C(C)(C)C)c1C	inactive	–
C#CCC1=C(C)C(OC(=O)C2C(C=C(C)C)C2(C)C)CC1=O (stereo not given)	inactive	–
COP(=O)(OC)SCn1c(=O)oc2cc(Cl)cnc21	inactive	–
CCc1cccc(CC)c1N(COC)C(=O)CCl	inactive	–
CON=C(C(=O)OC)c1ccccc1CON=C(C)c1cccc(C(F)(F)F)c1	inactive	–
CCOP(=S)(OCC)Oc1cc(C)nc(C(C)C)n1	inactive	–
CC1(C(=O)Nc2ccc(O)c(Cl)c2Cl)CCCCC1	inactive	–
S=C1NCCN1	inactive	–
CSc1nc(NC(C)C)nc(NC(C)C)n1	inactive	–
CC(C)[C@H](C(=O)O[C@H](C#N)c1cccc(Oc2ccccc2)c1)c1ccc(Cl)cc1	inactive	–
C#CC(C)(C)NC(=O)c1cc(Cl)cc(Cl)c1	inactive	–

SMILES	outcome	AC50
CCCCOC(=O)c1ccccc1C(=O)O	inactive	–
CNC(=O)ON=C(C)SC	inactive	–
CN(C)NC(=O)CCC(=O)O	inactive	–
CC[C@H](C)[C@H]1O[C@]2(C=C[C@@H]1C)C[C@@H]1C[C@@H](C/C=C(\C)[C@@H](O[C@H]3C[C@H](OC)[C@@H](O[C@H]4C[C@H](OC)[C@@H](NC)[C@H](C)O4)[C@H](C)O3)[C@@H](C)/C=C/C=C3\CO[C@@H]4[C@H](O)C(C)=C[C@@H](C(=O)O1)[C@]34O)O2	–	29.5 µM (active)
O=c1ccc(=O)[nH][nH]1	inactive	–
Cc1cc(C2CC2)nc(Nc2ccccc2)n1	inactive	–
COP(=O)(OC)OC(Br)C(Cl)(Cl)Br (stereo not given)	inactive	–
CCCOc1nn(C(=O)NS(=O)(=O)c2ccccc2C(=O)OC)c(=O)n1C	inactive	–
CN(C)[C@@H]1C(=O)C(C(N)=O)=C(O)[C@@]2(O)C(=O)C3=C(O)c4c(O)cccc4[C@@](C)(O)[C@H]3[C@H](O)[C@@H]12	inactive	–
O=C(O)c1cc(Oc2ccc(C(F)(F)F)cc2Cl)ccc1[N+](=O)[O-]	inactive	–
N#CSCSC#N	inactive	–
CCC(=NOC/C=C/Cl)C1=C(O)CC(C2CCOCC2)CC1=O (stereo not given)	inactive	–
CC1=NNC(=O)N(/N=C/c2cccnc2)C1	inactive	–
CN(C)C(=O)Nc1cccc(C(F)(F)F)c1	inactive	–
CC(=NC#N)N(C)Cc1ccc(Cl)nc1	inactive	–
CC(C)=CC1C(C(=O)OCN2C(=O)C3=C(CCCC3)C2=O)C1(C)C (stereo not given)	inactive	–
CSc1nnc(C(C)(C)C)c(=O)n1N	inactive	–
COP(=O)(NC(C)=O)SC (stereo not given)	inactive	–
CCCOCC(=Nc1ccc(Cl)cc1C(F)(F)F)n1ccnc1	inactive	–
CCOP(=O)(OCC)Oc1cc(C)nc(C(C)C)n1	inactive	–
